Bioassay records from PubChem BioAssay.
ssDAF12 agonist: S. stercoralis DAF-12 activation, primary screen | HEK293 ssDAF-12/GRIP1 lit1-tk-luc reporter, luminescence; % of 3 µM dafachronic acid response | activation, % at 6.8 µM | actives 1% (n = 370,000) | AID 652126;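 active = activation above the mean over all tested compounds plus 3 SD, cut at about 0.9% in these data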
DAX1 inh-1: NR0B1 (DAX1) inhibition; P51843; HEK293 Gal4-DAX1 luciferase reporter, luminescence; inhibition, % at 6.75 µM; actives 0.99% (n = 340,000); AID 504766;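 active = inhibition above the mean over all tested compounds plus 3 SD, cut at about 4.2% in these data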;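 note: inhibition shows as a rise in luminescence from relieved DAX1 repression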
SMARCA2 activ: activators of SMARCA2 function; actives 1% (n = 370,000); activation, % at 9.1 µM; MG213 cells, MMTV-luciferase reporter, dexamethasone, overnight; in the data active = activation above about 7.8%
hcDAF-12 act: activates DAF-12 receptor from parasite H. contortus; HEK293 hcDAF-12 lit1-tk-luc reporter, luminescence; 0% DMSO, 100% Δ7-dafachronic acid; activation, % at 6.8 µM; actives 1.4% (n = 370,000);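 active = activation above the mean of all tested compounds plus 3 SD, cut at about 5.5% in these data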
DAX1 inh-2: DAX1 (NR0B1) inhibition, primary screen. actives 1.1% (n = 370,000). HEK293T StAR-luciferase reporter, SF-1/DAX-1 repression relief. inhibition, % at 6.8 µM;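 active = inhibition above the mean over all tested compounds plus 3 SD, cut at about 3.6% in these data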;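 note: higher inhibition means more luminescence from relief of DAX-1 repression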
hgDAF12 agonist: hgDAF-12 agonism, primary luciferase screen; HEK293 GAL4-hgDAF12 UAS-luciferase reporter, agonist luminescence; normalized to butyrate control; actives 1.8% (n = 370,000); activation, % at 6.8 µM;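 active = activation above a cutoff set at the mean of all screened compounds plus 3 SD, cut at about 10% in these data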
LXR ag: counter-screen for hcDAF-12 agonists: agonists of human LXR-beta | shares compounds with hcDAF-12 act | HEK293 Gal4-LXR tk-luc reporter, luminescence, 24 h; normalized: DMSO 0%, positive control 100% | activation, % at 6.8 µM | 3,400 tested, under 10 active | AID 743027;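 active = mean percent activation of the reporter above a cutoff set as the average over tested compounds plus their standard deviation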
Target sequence (P55055 whole entry, looked up, the tested form may be a part): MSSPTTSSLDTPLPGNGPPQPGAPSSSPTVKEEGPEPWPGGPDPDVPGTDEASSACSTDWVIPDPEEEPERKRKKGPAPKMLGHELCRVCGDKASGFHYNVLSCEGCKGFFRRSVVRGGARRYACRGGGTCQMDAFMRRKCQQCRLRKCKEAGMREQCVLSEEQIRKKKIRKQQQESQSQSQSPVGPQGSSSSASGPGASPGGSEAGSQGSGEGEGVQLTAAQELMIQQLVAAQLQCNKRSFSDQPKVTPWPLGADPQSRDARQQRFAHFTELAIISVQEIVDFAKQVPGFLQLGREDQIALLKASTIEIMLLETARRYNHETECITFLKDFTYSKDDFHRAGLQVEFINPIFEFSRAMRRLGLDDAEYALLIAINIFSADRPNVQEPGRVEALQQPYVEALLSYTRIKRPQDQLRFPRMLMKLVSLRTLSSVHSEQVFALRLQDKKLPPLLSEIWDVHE
hcDAF12 ag: hcDAF-12 agonism, confirmation assay. shares compounds with hcDAF-12 act. HEK293 hcDAF-12 lit1-tk-luc reporter, luminescence; % of Δ7-dafachronic acid response. activation, % at 6.8 µM. actives 61% (n = 3,400);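 active = mean activation across triplicate tests above the threshold derived from the earlier primary screen, cut at about 5.5% in these data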
hgDAF12 ag: hgDAF-12 agonism, confirmation assay. AID 743050. shares compounds with hgDAF12 agonist. activation, % at 6.8 µM. actives 80% (n = 3,300). HEK293 GAL4-hgDAF12 luciferase reporter, agonist mode; percent of butyrate response;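 active = mean activation over triplicate wells above the hit cutoff derived from the earlier primary screen, cut at about 11% in these data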
LXR ag 2: activates human LXR-beta, counter-screen for DAF-12 agonists; shares compounds with hgDAF12 agonist; HEK293 Gal4-LXR luciferase reporter, 24 h; 3,300 tested, under 10 active; activation, % at 6.8 µM;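 active = mean activation of the triplicate above a set limit carried over from the primary screen, none filed active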
Numbers stand for hits; i = inactive; nt = no result shown. Rows were chosen to be rich in hits. Some 4.8% of all compounds tested hit in one or more screens of this group.

SMILES	ssDAF12 agonist	DAX1 inh-1	SMARCA2 activ	hcDAF-12 act	DAX1 inh-2	hgDAF12 agonist	LXR ag	hcDAF12 ag	hgDAF12 ag	LXR ag 2
Cc1ccsc1/C=N/NC(=O)c1ccncc1	i	i	i	i	i	i	nt	nt	nt	nt
CSc1ccccc1OCc1cc(C(=O)N[C@H]2CCCCNC2=O)no1	i	i	i	7.2	4.4	19.0	i	i	i	i
COc1ccc2[nH]c(C(=O)Nc3cccc(C)n3)cc2c1	0.9	nt	i	7.9	3.7	15.3	i	6.2	21.9	i
O=C(/C=C/c1ccccc1Cl)Nc1ccccc1	2.6	nt	i	15.7	i	19.8	i	16.2	24.9	i
Cc1cc2ccccn2c1C(=O)Nc1ccccc1	1.0	i	i	9.7	i	i	i	9.6	nt	nt
COc1ccccc1-c1noc(-c2cccs2)n1	i	i	i	8.7	i	19	i	i	23	i
COc1cccc(NC2SC(=O)N(c3ccccc3)C2=O)c1 (configuration not stated)	i	i	8.0	7.1	5.5	14	i	i	11	i
O=C(Nc1ccc2c(c1)OCO2)c1ccccc1	i	i	i	9.3	i	16.1	i	i	17.5	i
c1ccc([C@H]2CN3C(=N2)Sc2ccccc23)cc1	2.5	i	i	13	i	16	i	15	24	i
COc1cc(O)c(C(CC(=O)N2CC(C)OC(C)C2)c2ccc3c(c2)OCO3)c(OC)c1 (configuration not stated)	i	nt	nt	i	nt	i	nt	nt	nt	nt
CCC(CO)Nc1cccc2c1S(=O)(=O)N(Cc1cn(Cc3cccc(C(F)(F)F)c3)nn1)Cc1ccccc1O2 (configuration not stated)	i	nt	i	i	i	i	nt	nt	nt	nt
Cc1ccc2nc(-c3ccc(NC(=S)NCC(C)(C)CN(C)C)cc3)sc2c1	i	13	i	7.8	4.0	18	i	i	13	i
O=C(Nc1nccs1)c1cnc2sccn2c1=O	1.5	i	i	8.5	i	i	i	7.6	nt	nt
C[C@@H]1NS(=O)(=O)c2cccc(Cl)c2O[C@@H]1c1ccccc1	i	nt	i	i	i	i	nt	nt	nt	nt
Cc1cc2nn(-c3ccc(F)cc3)nc2cc1N	1.4	i	i	14	4.0	18	i	16	24	i
S=C(NNC(=S)Nc1ccc(Cl)cc1)NNc1ccccc1	i	i	i	i	i	i	nt	nt	nt	nt
O=C(Nc1nnc(-c2ccc(F)cc2)s1)C1CCN(S(=O)(=O)c2ccc(Cl)cc2)CC1	i	i	i	i	i	i	nt	nt	nt	nt
CCOC(=O)c1ccccc1N/C=C/C(=O)c1ccccc1	i	i	i	i	i	i	nt	nt	nt	nt
COc1ccc(OC)c(S(=O)(=O)Nc2cccc3ccccc23)c1	i	nt	i	i	i	i	nt	nt	nt	nt
CCc1sc(C(=O)Nc2nccs2)cc1C	0.9	i	i	6.7	i	19	i	6.7	21	i
C(=C\c1nc2ccccc2[nH]1)/c1ccccc1	i	i	i	7.2	i	14	i	8.1	18	i
O=C(OC12CCCN(C1)/C(=C/c1ccc(Cl)cc1)C2)c1ccc(Cl)cc1 (configuration not stated)	i	nt	i	i	i	i	nt	nt	nt	nt
Cc1cccc(Nc2nc(-c3ccc(F)cc3)cs2)n1	2.8	9.3	i	13	i	16	i	9.6	18	i
Oc1ccc(N=Nc2ccc3ccccc3c2)cc1	i	i	i	7.1	i	15.8	i	i	19.9	i
CCN(CC)c1ccc(C(=O)Nc2cccc(F)c2)cc1	i	i	i	7.2	i	15.0	i	i	19.1	i
SMILES	ssDAF12 agonist	DAX1 inh-1	SMARCA2 activ	hcDAF-12 act	DAX1 inh-2	hgDAF12 agonist	LXR ag	hcDAF12 ag	hgDAF12 ag	LXR ag 2
CCc1nc2ccc(C(=O)NCCCn3ccnc3)cn2c1N(C)Cc1ccc(Cl)cc1	i	nt	i	i	i	i	nt	nt	nt	nt
Cc1cc(C(=O)Nc2ccc3ccccc3c2)c(C)o1	1.7	i	i	8.5	i	18	i	11	21	i
Clc1cccc(-c2nnc(-c3ccccc3)o2)c1	1.9	i	i	14	i	16	i	11	23	i
CCCc1cc(=O)oc2cc(C)cc(OCC(=O)Nc3ccccn3)c12	i	i	i	i	i	i	nt	nt	nt	nt
COc1ccc(C2CC3CN(C4CCCCC4)C(=O)C3N2C)cc1 (configuration not stated)	i	nt	i	i	i	i	nt	nt	nt	nt
Cc1[nH]c2ccccc2c1CC(=O)Nc1ccc(Nc2cccnc2)c(-c2cc(C(F)(F)F)cc(C(F)(F)F)c2)c1	i	nt	i	i	i	i	nt	nt	nt	nt
COc1ccc(S[C@]2(C(=O)N3CCCC3)CC(=O)N(c3ccccc3OC)[C@@H]2c2ccc(OC)cc2)cc1	i	nt	i	i	i	i	nt	nt	nt	nt
Cc1ccc(CSc2ccc(-c3cccs3)nn2)cc1	i	i	i	i	i	i	nt	nt	nt	nt
O=C(O)CCc1ccc(-c2cccs2)n1NC(=O)c1ccc(O)cc1	i	i	i	i	i	i	nt	nt	nt	nt
Cc1[nH]c2ccccc2c1/C=N/NC(=O)c1cccc(Br)c1	nt	i	nt	nt	nt	nt	nt	nt	nt	nt
CC(=O)Nc1ccc2c(c1)C(=O)N(C)[C@H]1CC[C@H](CC(=O)NCc3ccc(F)cc3)O[C@@H]1CO2	i	nt	i	i	i	i	nt	nt	nt	nt
O=C(NC(=S)Nc1cnc2ccccc2c1)c1ccccc1	1.9	5.9	i	7.4	4.2	21	i	6.6	13	i
COC(=O)C[C@@H]1CC[C@H]2[C@@H](COc3ccc(NC(=O)c4ccc(C(F)(F)F)cc4)cc3C(=O)N2C)O1	i	nt	i	i	i	i	nt	nt	nt	nt
Nc1ccc2nn(-c3ccc(F)cc3)nc2c1	2.3	4.3	i	14	i	16	i	i	16	i
CCC(=O)Nc1ccc(Nc2ccccc2)cc1	i	i	i	i	i	i	nt	nt	nt	nt
Cc1ccc(Nc2n[nH]c(C)c2[N+](=O)[O-])cc1C	1.0	i	i	11	4.4	19	i	6.3	22	i
Cc1cc(NC(=S)NC(=O)C2CC2)ccc1Br	i	4.9	i	8.8	i	i	i	6.3	nt	nt
O=C(NCC1(N2CCOCC2)CCCCC1)c1cccc(S(=O)(=O)Nc2ccc(F)cc2)c1	i	i	i	i	i	i	nt	nt	nt	nt
O=c1cc(-c2ccccc2)[nH]c2nc3ccccc3n12	1.5	i	i	10.8	3.7	13.8	i	15.2	19.4	i
